What all share (conditions): mRNA level, 48 h; actives raise or lower the signal
Read-out in test [1]: Cytochrome P450 (CYP24A1), CYP24A1 (gene 1591)
The experiment in a line: LTEA_HepaRG_CYP24A1: Life Technologies and Expression Analysis (LTEA) Assay for Cytochrome P450 (CYP24A1) using HepaRG (AID 2283478). A digest of the protocol: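 qRT-PCR read-out: CYP24A1 transcript levels normalized to three housekeeping genes, bidirectional curve fits against 0.5% DMSO baseline. Human HepaRG cells treated 48 h with chemicals at eight concentrations from 100 uM in half-log steps.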

Read-out in test [2]: Cytochrome P450 (CYP1A2), CYP1A2 (gene 1544)
The experiment in a line: LTEA_HepaRG_CYP1A2: Life Technologies and Expression Analysis (LTEA) Assay for Cytochrome P450 (CYP1A2) using HepaRG (AID 2283479). A digest of the protocol:
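HepaRG, 48 h exposure, top 100 uM, half-log 8-pt, 0.5% DMSO vehicle, duplicates. Readout: TaqMan qRT-PCR of CYP1A2 mRNA, housekeeping-normalized (ACTB/GAPDH/POLR2A). Gain/loss fit relative to DMSO baseline.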

Read-out in test [3]: cysteine-aspartic acid protease (CASP8), CASP8 (gene 841)
The experiment in a line: LTEA_HepaRG_CASP8: Life Technologies and Expression Analysis (LTEA) Assay for cysteine-aspartic acid protease (CASP8) using HepaRG (AID 2283480). Put shortly:
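qRT-PCR readout of CASP8 mRNA, normalized to three housekeeping genes, after 48 h chemical exposure of HepaRG cells; 8-point half-log series, top 100 uM, 0.5% DMSO vehicle. Bidirectional curve fitting against DMSO baseline.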

Read-out in test [4]: Cytochrome P450 (CYP2B6), CYP2B6 (gene 1555)
Kind of test: LTEA_HepaRG_CYP2B6: Life Technologies and Expression Analysis (LTEA) Assay for Cytochrome P450 (CYP2B6) using HepaRG (AID 2283481). Put shortly: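 Read-out is CYP2B6 mRNA by TaqMan qRT-PCR, normalized to three housekeeping genes and fitted bidirectionally against 0.5% DMSO baseline. Human HepaRG cells received test chemicals for 48 h, top concentration 100 uM, half-log dilutions.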

Read-out in test [5]: Cytochrome P450 2C19 (Homo sapiens) (UniProt P33261)
The experiment in a line: LTEA_HepaRG_CYP2C19: Life Technologies and Expression Analysis (LTEA) Assay for CYP2C19 using HepaRG (AID 2283482). Put shortly: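 HepaRG, 48 h chemical exposure, 8-pt half-log series from 100 uM in 0.5% DMSO, duplicates. Readout: CYP2C19 mRNA by TaqMan qRT-PCR, housekeeping-normalized. Bidirectional fit vs DMSO baseline; phenobarbital 1mM as induction control.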

Read-out in a further test: CYP2C8 (gene 1558)
The experiment in a line: LTEA_HepaRG_CYP2C8: Life Technologies and Expression Analysis (LTEA) Assay for CYP2C8 using HepaRG (AID 2283483). A digest of the protocol:
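HepaRG (human liver line), 48 h chemical exposure, 8-pt half-log series from 100 uM, 0.5% DMSO vehicle. Readout: CYP2C8 transcript by qRT-PCR, housekeeping-normalized. Bidirectional fit vs DMSO baseline.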

Read-out in a further test: CYP2C9 (gene 1559)
The experiment in a line: LTEA_HepaRG_CYP2C9: Life Technologies and Expression Analysis (LTEA) Assay for CYP2C9 using HepaRG (AID 2283484). A digest of the protocol: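 HepaRG, 48 h dosing, 8-pt half-log series, top 100 uM, 0.5% DMSO vehicle. Read-out: CYP2C9 transcript by TaqMan qRT-PCR, housekeeping-normalized (ACTB/GAPDH/POLR2A). Gain or loss fitted vs DMSO baseline.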

Read-out in test [6]: Cytochrome P450 3A4 (Homo sapiens) (UniProt P08684)
Kind of test: LTEA_HepaRG_CYP3A4: Life Technologies and Expression Analysis (LTEA) Assay for CYP3A4 using HepaRG (AID 2283487). A digest of the protocol: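 HepaRG, 48 h exposure, 8-pt CRC from 100 uM (half-log), 0.5% DMSO, duplicates; serum-free induction medium. Readout: CYP3A4 mRNA, qRT-PCR, ACTB/GAPDH/POLR2A normalization. Bidirectional fit vs DMSO.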

Read-out in test [7]: DNA damage-inducible transcript 3 (DDIT3), DDIT3 (gene 1649)
The experiment in a line: LTEA_HepaRG_DDIT3: Life Technologies and Expression Analysis (LTEA) Assay for DNA damage-inducible transcript 3 (DDIT3) using HepaRG (AID 2283488). Put shortly: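 Cells are human HepaRG liver cells treated for 48 h with eight half-log concentrations up to 100 uM in 0.5% DMSO. Transcript levels come from qRT-PCR normalized to three housekeeping genes, with activity fitted in both directions relative to vehicle.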

Read-out in test [8]: Early growth response protein 1 (EGR1) transcription factor, EGR1 (gene 1958)
Kind of test: LTEA_HepaRG_EGR1: Life Technologies and Expression Analysis (LTEA) Assay for Early growth response protein 1 (EGR1) transcription factor using HepaRG (AID 2283490). Put shortly: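 HepaRG, 48 h exposure, 8-pt half-log series from 100 uM, 0.5% DMSO vehicle; EGR1 transcript by TaqMan qRT-PCR (Fluidigm array), housekeeping-normalized; bidirectional fit relative to DMSO baseline.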

Read-out in test [9]: Ezrin (EZR), EZR (gene 7430)
Kind of test: LTEA_HepaRG_EZR: Life Technologies and Expression Analysis (LTEA) Assay for Ezrin (EZR) using HepaRG (AID 2283491). A digest of the protocol: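 Read-out is EZR transcript level by qRT-PCR, normalized to three housekeeping genes and fitted bidirectionally against the DMSO control. Human HepaRG cells received test chemicals for 48 h at eight half-log concentrations up to 100 uM in 0.5% DMSO.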

Read-out in test [10]: Cytochrome P450 3A7 (Homo sapiens) (UniProt P24462)
Kind of test: LTEA_HepaRG_CYP3A7: Life Technologies and Expression Analysis (LTEA) Assay for CYP3A7 using HepaRG (AID 2283492). Put shortly: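 CYP3A7 transcript levels were read by TaqMan qRT-PCR on Fluidigm arrays after 48 h chemical exposure of human HepaRG cells, with housekeeping-gene normalisation. Eight half-log concentrations up to 100 uM in 0.5% DMSO were tested in duplicate.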

Read-out in a further test: CYP3A5 (gene 1577)
Kind of test: LTEA_HepaRG_CYP3A5: Life Technologies and Expression Analysis (LTEA) Assay for CYP3A5 using HepaRG (AID 2283493). A digest of the protocol: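 Human HepaRG hepatic cells receive 48 h chemical treatment at eight concentrations (half-log steps from 100 uM) in 0.5% DMSO. Expression of CYP3A5 is quantified by Fluidigm qRT-PCR and normalized to three reference genes.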

Read-out in test [11]: Fatty Acid-Binding Protein 1 (FABP1), FABP1 (gene 2168)
The experiment in a line: LTEA_HepaRG_FABP1: Life Technologies and Expression Analysis (LTEA) Assay for Fatty Acid-Binding Protein 1 (FABP1) using HepaRG (AID 2283494). Put shortly:
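qRT-PCR readout of FABP1 transcript (normalized to three housekeeping genes) after 48 h chemical exposure of HepaRG cells; eight concentrations, half-log steps, max 100 uM, 0.5% DMSO vehicle; gain or loss fitted relative to DMSO baseline.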

Read-out in test [12]: Cytochrome P450 7A1 (Homo sapiens) (UniProt P22680)
Kind of test: LTEA_HepaRG_CYP7A1: Life Technologies and Expression Analysis (LTEA) Assay for Cytochrome P450 7A1 (CYP7A1) using HepaRG (AID 2283496). Put shortly: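 HepaRG, 48 h exposure, 8-pt half-log series from 100 uM, 0.5% DMSO vehicle, duplicates. Readout: TaqMan qRT-PCR mRNA vs three housekeeping genes; bidirectional curve fit against DMSO baseline.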

Read-out in test [13]: Glutathione S-Transferase (GSTA2), GSTA2 (gene 2939)
Kind of test: LTEA_HepaRG_GSTA2: Life Technologies and Expression Analysis (LTEA) Assay for Glutathione S-Transferase (GSTA2) using HepaRG (AID 2283497). Put shortly: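 qRT-PCR readout of GSTA2 transcript, normalized to three housekeeping genes, fitted bidirectionally against 0.5% DMSO baseline. Differentiated HepaRG cells received compound for 48 h at 8 concentrations (top 100 uM, half-log steps).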

Read-out in test [14]: Pro-epidermal growth factor (Homo sapiens) (UniProt P01133)
The experiment in a line: LTEA_HepaRG_EGF: Life Technologies and Expression Analysis (LTEA) Assay for Epidermal growth factor (EGF) using HepaRG (AID 2283489). Put shortly:
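qRT-PCR readout of EGF transcript after 48 h chemical exposure of HepaRG cells; eight concentrations from 100 uM down in half-log steps, duplicate wells, 0.5% DMSO vehicle. Bidirectional curve fitting against DMSO baseline.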

Read-out in another test: CYP4A11 (gene 1579)
Kind of test: LTEA_HepaRG_CYP4A11: Life Technologies and Expression Analysis (LTEA) Assay for CYP4A11 using HepaRG (AID 2283486). A digest of the protocol:
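CYP4A11 transcript levels were quantified by TaqMan qRT-PCR after HepaRG human liver cells were treated for 48 hours with test chemicals (top 100 uM, half-log dilutions, 0.5% DMSO). Gain or loss of signal was fitted relative to DMSO.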

Read-out in another test: CYP2E1 (gene 1571)
The experiment in a line: LTEA_HepaRG_CYP2E1: Life Technologies and Expression Analysis (LTEA) Assay for CYP2E1 using HepaRG (AID 2283485). Put shortly:
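Readout is qRT-PCR of CYP2E1 mRNA, normalized to three housekeeping genes and fitted bidirectionally against 0.5% DMSO. HepaRG cells were dosed 48 h at eight concentrations, highest 100 uM with half-log dilutions.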

Read-out in test [15]: Cytochrome P450 4A22 (Homo sapiens) (UniProt Q5TCH4)
The experiment in a line: LTEA_HepaRG_CYP4A22: Life Technologies and Expression Analysis (LTEA) Assay for Cytochrome P450 4A22 (CYP4A22) using HepaRG (AID 2283495). Put shortly: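 HepaRG, 48 h post-plating -> serum-free induction medium; dosed 48 h, duplicate, 8 conc. (100 uM top, half-log), 0.5% DMSO. Readout: CYP4A22 mRNA by qRT-PCR, ACTB/GAPDH/POLR2A normalization; gain/loss fit relative to DMSO.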

The source made the active and inactive calls. The calls were made as follows: active = hit-call score of the fitted dose curve at least 0.9, where 1 is the maximum; inactive = score below 0.9.

A word on the AC50: it is the concentration giving half of the maximal activity seen.

Cytochrome P450 2C19 (Homo sapiens), sequence (P33261 whole entry, looked up): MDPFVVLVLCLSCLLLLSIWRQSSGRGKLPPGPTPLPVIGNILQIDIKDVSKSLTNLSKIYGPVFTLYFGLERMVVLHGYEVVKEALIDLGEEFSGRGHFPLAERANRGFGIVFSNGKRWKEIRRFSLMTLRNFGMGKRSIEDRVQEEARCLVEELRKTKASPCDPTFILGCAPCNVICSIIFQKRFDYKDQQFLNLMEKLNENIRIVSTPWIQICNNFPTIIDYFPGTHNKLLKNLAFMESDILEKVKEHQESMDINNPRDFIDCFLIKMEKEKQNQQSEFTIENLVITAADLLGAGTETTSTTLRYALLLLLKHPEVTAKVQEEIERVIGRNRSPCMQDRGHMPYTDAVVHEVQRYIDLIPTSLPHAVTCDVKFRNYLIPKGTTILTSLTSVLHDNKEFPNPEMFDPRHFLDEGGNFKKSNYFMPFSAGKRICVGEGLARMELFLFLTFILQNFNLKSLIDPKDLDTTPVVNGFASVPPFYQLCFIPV
Cytochrome P450 3A4 (Homo sapiens), sequence (P08684 whole entry, looked up): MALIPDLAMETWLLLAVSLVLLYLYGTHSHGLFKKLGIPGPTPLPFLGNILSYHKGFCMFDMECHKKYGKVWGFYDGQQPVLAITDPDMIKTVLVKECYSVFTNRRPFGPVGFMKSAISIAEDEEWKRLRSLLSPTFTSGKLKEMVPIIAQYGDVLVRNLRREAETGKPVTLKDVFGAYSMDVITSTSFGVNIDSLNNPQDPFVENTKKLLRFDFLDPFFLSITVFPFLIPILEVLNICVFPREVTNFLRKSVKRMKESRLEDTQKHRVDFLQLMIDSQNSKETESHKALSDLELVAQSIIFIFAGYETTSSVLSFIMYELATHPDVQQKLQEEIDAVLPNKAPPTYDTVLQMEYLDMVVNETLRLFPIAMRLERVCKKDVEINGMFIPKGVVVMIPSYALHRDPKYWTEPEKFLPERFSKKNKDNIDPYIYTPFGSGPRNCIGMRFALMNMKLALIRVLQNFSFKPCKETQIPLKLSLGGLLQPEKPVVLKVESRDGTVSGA
Cytochrome P450 3A7 (Homo sapiens), sequence (P24462 whole entry, looked up): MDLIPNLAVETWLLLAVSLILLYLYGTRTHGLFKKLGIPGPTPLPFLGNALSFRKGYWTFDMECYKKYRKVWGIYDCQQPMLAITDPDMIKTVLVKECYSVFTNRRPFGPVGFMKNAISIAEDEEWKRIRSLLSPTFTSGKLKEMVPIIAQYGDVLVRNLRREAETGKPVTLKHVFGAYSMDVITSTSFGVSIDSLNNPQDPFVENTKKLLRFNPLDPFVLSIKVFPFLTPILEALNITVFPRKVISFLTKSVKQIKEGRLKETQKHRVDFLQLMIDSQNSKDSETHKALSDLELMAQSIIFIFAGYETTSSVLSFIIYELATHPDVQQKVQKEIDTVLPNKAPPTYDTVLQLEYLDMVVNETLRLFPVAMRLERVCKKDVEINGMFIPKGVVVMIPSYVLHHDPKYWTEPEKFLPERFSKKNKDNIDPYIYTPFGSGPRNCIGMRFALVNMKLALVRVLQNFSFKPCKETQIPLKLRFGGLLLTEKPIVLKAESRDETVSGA

In the case of `NC1CCCCC1`, the call (in [1]; in [2]; in test [3]; in test [4]; in [5]; in the test with CYP2C8 (gene 1558)) was inactive. Further, the outcome (with CYP2C9 (gene 1559); in test [6]; in test [7]; in [8]; in [9]; in test [10]) was inactive. Besides, the compound was called inactive (with CYP3A5 (gene 1577); in test [11]; in [12]; in [13]).
With `O=C1NC(=O)C(c2ccccc2)(c2ccccc2)N1`, the result (in test [1]; in [3]; in the test with CYP2C9 (gene 1559); in [7]; in [14]; in test [8]) was inactive. Also, the compound was called inactive (in test [9]; in the test with CYP3A5 (gene 1577); in [12]). The AC50 in [2] is 50 µM (active); in test [4], 1.18 µM (active); in [5], 14.1 µM (active); with CYP2C8 (gene 1558) it was 13.1 µM (active); in test [11] it was 17.9 µM (active); in [13] it was 9.92 µM (active).
`CS(=O)(=O)c1ccc([C@@H](C[C@H]2CCC(=O)C2)C(=O)Nc2cnccn2)cc1Cl`: the concentration at half-maximal activity (AC50) in test [3] is 1.2 µM (active); in test [5], 1.38 µM (active); in the test with CYP2C8 (gene 1558), 1.09 µM (active); in test [7], 18.6 µM (active); in test [14], 23.5 µM (active). In addition, the outcome (with CYP2C9 (gene 1559); with CYP4A11 (gene 1579); in [8]; in [9]; in test [11]; in test [13]) was inactive.
Regarding `O=C(O)c1cccnc1`, the result (in [1]; in test [2]; in [3]; in [4]; in test [5]; with CYP2C8 (gene 1558)) was inactive. Also, the outcome (with CYP2E1 (gene 1571); in test [6]; in [7]; in test [14]; in [8]; in test [9]) was inactive. Further, the compound was called inactive (in test [10]; with CYP3A5 (gene 1577); in test [11]; in test [15]; in test [12]; in [13]).

The values are drawn from PubChem BioAssay (EPA / NIEHS).
